Eleven compounds from PubChem BioAssay AID624496 (National Center for Advancing Translational Sciences (NCATS), 2012) can be followed below.

Each structure is given as a SMILES string. Results filed as inconclusive are left out. Activity calls are given as the source filed them. Calls come from the whole dose curve; as a rule, active = well fitted inhibition curve with a large enough effect; inconclusive = small, poorly fitted or top-dose-only effect, or another doubt; inactive = no such curve, though single readings can be large or run the other way.

In this experiment the target is D(2) dopamine receptor (Homo sapiens) (UniProt P14416). Nature of the experiment: HTS Assay for Allosteric Antagonists of the Human D2 Dopamine Receptor: SAR in Primary Assay. The settings on record: HEK293 T-REx D2 cells, calcium flux, dopamine EC80 antagonism; activity, negative = inhibition: at 41.8 µM (top of the series) unless noted. The source says: Dopamine receptors (DARs) are involved in the etiology and/or therapy of a number of neuropsychiatric and endocrine disorders. For instance, all receptor-based antiparkinsonian drugs work via stimulating the D2 DAR subtype whereas all FDA-approved antipsychotic agents are antagonists of this receptor. […] There are three different types of allosteric modulators that we are seeking, two of which will stimulate or augment receptor signaling, allosteric agonists and potentiators, while the third, allosteric antagonists, will attenuate receptor signaling. The present project is looking for compound antagonism after an EC80 addition of dopamine by tracking calcium flux in a […], inducible Hek293 Trex D2 cell line, which act through an allosteric site. NIH Chemical Genomics Center [NCGC] NIH Molecular Libraries Probe Centers Network [MLPCN] MLPCN Grant: NS064831 Assay Submitter (PI): David Sibley
Sequence of D(2) dopamine receptor (Homo sapiens) (P14416 whole entry, looked up): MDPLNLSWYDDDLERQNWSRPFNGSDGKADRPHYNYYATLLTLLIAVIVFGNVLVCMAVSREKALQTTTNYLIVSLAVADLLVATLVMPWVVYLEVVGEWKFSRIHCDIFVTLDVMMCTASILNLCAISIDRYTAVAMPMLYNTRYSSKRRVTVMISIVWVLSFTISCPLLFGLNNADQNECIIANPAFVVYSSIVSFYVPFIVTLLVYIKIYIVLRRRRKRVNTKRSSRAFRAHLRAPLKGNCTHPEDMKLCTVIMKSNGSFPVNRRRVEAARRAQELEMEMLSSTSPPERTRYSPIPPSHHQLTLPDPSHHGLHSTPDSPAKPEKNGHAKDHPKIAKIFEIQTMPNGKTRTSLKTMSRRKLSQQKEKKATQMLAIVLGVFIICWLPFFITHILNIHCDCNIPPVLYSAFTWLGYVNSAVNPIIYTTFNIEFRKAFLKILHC
Freshly passaged cells are plated in 1536 well black, clear bottom plates at a density of 4000 cells/well in 3 ul of complete media containing 1x tetracycline inducer. After an overnight incubation at 30 deg C in 5% CO2, cells are loaded with 2 ul of the no wash Calcium Assay Kit (ABD Bioquest) and incubated at room temperature for 30 to 90 minutes. Agonist read: A 10 cycle (1 second/cycle) baseline measurement is taken and then the FDSS online 1536 pintool delivers 23 nl of compound library (as well as dopamine controls) to the plate. The plate is measured for kinetically at 1 cycle/sec for 180 seconds. Following the 180 second read, 1 ul of an EC80 (negative modulation assay) is delivered by an onboard pipette head. Measurements are taken kinetically for an additional 180 seconds.
In the case of `CCN1C(=O)c2ccccc2S(=O)c2ccc(C(=O)NCc3ccccc3)cc21` (stereo unspecified), the Potency is 705 nM (active).

Turning to `CCN1C(=O)c2ccccc2S(=O)c2ccc(C(=O)NCc3ccc(C)cc3)cc21` (stereo unspecified), the activity, negative = inhibition worked out at 5.87% [at 4.65 µM].

As to `CN1C(=O)c2ccccc2[S@](=O)c2ccc(C(=O)NCCN3CCCC3)cc21`, the Potency is 4450 nM (active).

Turning to `COc1ccc(CNC(=O)c2ccc3c(c2)NC(=O)c2ccccc2S3=O)cc1` (stereo unspecified), the Potency was 141 nM (active).

Consider `COc1ccc(NC(=O)c2ccc3c(c2)N(C)C(=O)c2ccccc2S3=O)cc1` (stereo unspecified), for which the Potency was 11200 nM (active).

`CCN1C(=O)c2ccccc2[S@](=O)c2ccc(C(=O)N[C@H](C)c3ccc4ccccc4c3)cc21`: the Potency was 70.5 nM (active).

As to `CN1C(=O)c2ccccc2S(=O)c2ccc(C(=O)NCCN3CCCC3)cc21` (stereo unspecified), the Potency is 280 nM (active).

Consider `CN1C(=O)c2ccccc2[S@](=O)c2ccc(C(=O)NCc3ccc(Br)cc3)cc21`, for which the Potency was 70.5 nM (active).

Turning to `CN1C(=O)c2ccccc2[S@](=O)c2ccc(C(=O)NCc3ccc(Cl)cc3)cc21`, the Potency is 445 nM (active).

Turning to `CN1C(=O)c2ccccc2S(=O)c2ccc(C(=O)NCc3cccnc3)cc21` (stereo unspecified), the activity, negative = inhibition is -114% [at 4.65 µM] (active).

As to `CCN1C(=O)c2ccccc2[S@@](=O)c2ccc(C(=O)NCc3ccc(OC)cc3)cc21`, the activity, negative = inhibition is -112%.
